Bm FixLJ act: B. multivorans fixK reporter activation. B. multivorans fixK-promoter GFP reporter, 18 h; hits give high values. z-score (no concentration beside the values). AID 1918990. 29,000 tested, 0.3% active;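 active = replicate mean overnight rise in green fluorescent reporter signal, 3 or more SD over negative controls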
The depositor's hits bear a star. The sample as a whole holds a higher share of hits than the screen did.

Results for O=C(Cn1ncc2c3ccccc3n(Cc3ccc(F)cc3)c2c1=O)NCc1cccs1 ?
Bm FixLJ act: -0.7

What do the screens show for `C#CCOc1ccc(C2C(C(=O)OC)=C(C)NC3=C2C(=O)c2ccccc23)cc1OCC` (stereo not drawn)?
Bm FixLJ act: 3.7*

How did CN1CCCCC1C(=O)N1CCOc2c(O)cc(-c3cccc(Cl)c3)cc2C1 (stereo not drawn) do in these assays?
Bm FixLJ act: -0.16

How did CN(c1ccc(C(=O)NCc2noc(-c3cccs3)n2)cc1)S(C)(=O)=O do in these assays?
Bm FixLJ act: -0.06

What do the screens show for `CCOC(=O)C1=C(C)NC(C)=C(C(=O)OC)C1c1cccc([N+](=O)[O-])c1` (stereo not drawn)?
Bm FixLJ act: -1.4

What do the screens show for `CCCCC(=O)OC1=C(C(=O)c2ccccc2)N(C)S(=O)(=O)c2ccccc21`?
Bm FixLJ act: 2.3

How did COCCCC1CCCN(C(=O)c2cnc(-c3cccnc3)nc2C)C1 (stereo not drawn) do in these assays?
Bm FixLJ act: -1.1

What do the screens show for `COc1ccc(Nc2nc3ccccc3nc2NS(=O)(=O)c2ccc(C)cc2)c(OC)c1`?
Bm FixLJ act: -0.4

What do the screens show for `O=C(CCNC(=O)c1cccc2cnccc12)Nc1cc(F)ccc1F`?
Bm FixLJ act: 2

How did Cc1[nH]nc(C(=O)NCCn2c(C)cc3ccccc32)c1Cl do in these assays?
Bm FixLJ act: -2

How did O=C(Cc1ccccc1)Nc1c(C(=O)c2ccccc2)oc2ccccc12 do in these assays?
Bm FixLJ act: 3.1*

What do the screens show for `COc1ccc(-c2cc(C(F)(F)F)n3ncc(-c4ccccc4)c3n2)cc1`?
Bm FixLJ act: 3.3*

How did CCC(=O)N1CCc2[nH]cnc2C12CCN(c1ncc(C)c(N(C)C)n1)CC2 do in these assays?
Bm FixLJ act: -0.52

Results for Cc1cnc(C)c(N2CCN(c3ncccc3C(=O)N3CCCC3)CC2)n1 ?
Bm FixLJ act: -0.92

What do the screens show for `CCOc1cc(C(c2c(C)[nH]n(-c3ccccc3)c2=O)c2c(C)[nH]n(-c3ccccc3)c2=O)ccc1O`?
Bm FixLJ act: 3.3*

Results for CCc1nc2ccccc2n1C(CC)C(=O)NCc1ccccn1 (stereo not drawn) ?
Bm FixLJ act: -0.59

Results for COC[C@@]12CCC(N3CCOCC3)CC1CCN(CCn1cc[nH]c1=O)C2 (stereo partly drawn) ?
Bm FixLJ act: 0.17

What do the screens show for `COc1ccc(C(=O)Nc2cc(-c3nc4ccccc4s3)ccc2OC)cc1`?
Bm FixLJ act: 0.46

What do the screens show for `C=CCOc1cccc(C(=O)N2CCCC2c2cc(C)no2)c1` (stereo not drawn)?
Bm FixLJ act: -0.55

Results for Cc1ccc(NC(=O)c2ccccc2Br)c(C(=O)c2ccccc2)c1 ?
Bm FixLJ act: 0.54

How did Nc1c(C(=O)Nc2ccccc2Br)sc2nc(-c3cccs3)ccc12 do in these assays?
Bm FixLJ act: -4.1

What do the screens show for `O=C1C(O)=C(O)C(=O)C(O)=C1O`?
Bm FixLJ act: 7.4*

Results for O=C(Cn1ncc2c3ccccc3n(Cc3ccccc3)c2c1=O)NCc1cccs1 ?
Bm FixLJ act: -0.73

Results for Cc1ccc(CNC(=O)c2ccc(Cn3c(=O)c4ccccc4n(CC(=O)Nc4c(C)cc(C)cc4C)c3=O)cc2)cc1 ?
Bm FixLJ act: -0.52

What do the screens show for `CCOc1ccc(-c2nn(-c3ccc(F)cc3)c3c2cnc2ccc(F)cc23)cc1`?
Bm FixLJ act: -1.6

What do the screens show for `Nc1c(C(=O)Nc2ccc(F)c(F)c2)sc2nc(-c3ccncc3)ccc12`?
Bm FixLJ act: -0.61

What do the screens show for `COc1cc(S(=O)(=O)NC(C)c2n[nH]c(C)n2)c(C)cc1C` (stereo not drawn)?
Bm FixLJ act: -0.73

What do the screens show for `COc1ccc(CN2C(=O)OC3CN(Cc4cnc(C)[nH]4)CC32)cc1OC` (stereo not drawn)?
Bm FixLJ act: -0.11

What do the screens show for `CCCc1cc(C(=O)NC2CCOCC2Oc2ccc(C(N)=O)cc2)n[nH]1` (stereo not drawn)?
Bm FixLJ act: 0.17

How did CN(Cc1cscn1)C(=O)NC1CCN(S(=O)(=O)c2ccccc2)CC1 do in these assays?
Bm FixLJ act: -0.8

Results for Cc1cc(=O)[nH]c(CCNC(=O)C(c2cccnc2)N2CCOCC2)n1 (stereo not drawn) ?
Bm FixLJ act: -1.1

How did COc1ccc(-c2nccn2CCN2CCOC2=O)c2ccccc12 do in these assays?
Bm FixLJ act: -1.4

What do the screens show for `CC(Cc1ccsc1)Nc1nc(-c2ccncc2)nc2c1cnn2C` (stereo not drawn)?
Bm FixLJ act: -0.81

How did O=C(CC1CCc2ccccc21)N1CCc2c(nc[nH]c2=O)C1 (stereo not drawn) do in these assays?
Bm FixLJ act: -3.7

Results for Cc1cc(/C=C/c2ccc3cc(N(C)C)ccc3[n+]2C)c(C)n1-c1ccccc1 ?
Bm FixLJ act: 4*

How did COc1ccccc1NC(=O)c1sc2nc3c(cc2c1N)CCCCCC3 do in these assays?
Bm FixLJ act: -2.2

Results for Cc1cc2c(SCC(=O)NC3COCC3Cc3ccncc3)ncnc2s1 (stereo not drawn) ?
Bm FixLJ act: 0.53

How did Cc1ncsc1C(=O)N1CCCN(C(=O)Cc2cccs2)CC1 do in these assays?
Bm FixLJ act: -1.4

How did CCOC(=O)COc1ccc(C2C(C(=O)OC)=C(C)NC3=C2C(=O)c2ccccc23)cc1Cl (stereo not drawn) do in these assays?
Bm FixLJ act: 4.1*

How did COc1ccc(S(N)(=O)=O)cc1C(=O)N(C)Cc1c(C)noc1C do in these assays?
Bm FixLJ act: 0.88

What do the screens show for `O=C(NCC1CC(=O)N(C2CC2)C1)c1ccc(Cl)cc1O` (stereo not drawn)?
Bm FixLJ act: -2.1

How did COCc1noc(CNC(=O)c2ccc(N(C)S(C)(=O)=O)cc2)n1 do in these assays?
Bm FixLJ act: 3*

How did Cn1ncnc1CCNC(=O)c1ccc(N2CCCC2)c(Cl)c1 do in these assays?
Bm FixLJ act: -0.43

How did CC(CCc1ccccc1)NC(=O)Cn1ncc2c3ccccc3n(Cc3ccccc3)c2c1=O (stereo not drawn) do in these assays?
Bm FixLJ act: -2.7

Results for COc1ccc(C(C)NC(=O)Cc2c(C)[nH]c(=O)[nH]c2=O)cc1F (stereo not drawn) ?
Bm FixLJ act: -0.79

How did CN(Cc1cccc(OCCCn2ccnc2)c1)C1C[C@@H]2CC(O)C[C@H]2C1 do in these assays?
Bm FixLJ act: 0.72

How did Cc1ccccc1NC(=O)CCS(=O)(=O)c1cc(Br)cc2c1N(C(=O)C1CC1)CC2 do in these assays?
Bm FixLJ act: 0.43

How did Cc1nc(SCC(=O)NCC(c2ccccn2)N2CCOCC2)n[nH]1 (stereo not drawn) do in these assays?
Bm FixLJ act: 0.41

What do the screens show for `CCN(CC(O)c1cccc(O)c1)C(=O)Nc1cc(C(=O)OC)ccc1OC` (stereo not drawn)?
Bm FixLJ act: -0.67

What do the screens show for `Cc1cc(C)c(NC(=O)Cn2c(=O)n(Cc3ccc(C(=O)NCc4ccco4)cc3)c(=O)c3sccc32)c(C)c1`?
Bm FixLJ act: 4.5*

What do the screens show for `CN1C(C(=O)c2ccccc2)=C(NC(=O)c2ccccc2Br)c2ccccc2S1(=O)=O`?
Bm FixLJ act: 3.6*

What do the screens show for `CCc1ccc(OCC(=O)Nc2c(C(=O)c3ccccc3)oc3ccccc23)cc1`?
Bm FixLJ act: -1.9

Results for Cc1cccc(NC(=O)CCS(=O)(=O)c2cc(Br)cc3c2N(C(=O)C2CC2)CC3)c1C ?
Bm FixLJ act: 0.77

Results for CCCOc1ccccc1C(=O)Nc1c(C)c(CC)nn1C ?
Bm FixLJ act: -0.9

Bioassay records from PubChem.
